Screens deposited in PubChem by several laboratories.
Only some compounds are listed: those with a hit (about 1.7% of all), similar ones and a draw of the others.
HDAC3 inh: human HDAC3 inhibition; O15379; recombinant HDAC3, fluorogenic peptide/trypsin coupled, fluorescence; inhibition, % at 8.3 µM; hit rate 0.15% among 320,000; AID 2718; in the data active = inhibition above about 26%, passing the limit was not always enough; inconclusive = no clear call, values can overlap the other calls
LANA-H2A inh: blocks KSHV LANA binding to histone H2A/H2B; Q9QR71; cell-free LANA-H2A/H2B peptide, fluorescence polarization; inhibition, % (concentration not given with the values); hit rate 0.6% among 320,000; in the data active = inhibition mostly above about 10%, no sharp cut-off; inactive = mostly below about 6.7%
Target sequence (Q9QR71 whole entry, looked up): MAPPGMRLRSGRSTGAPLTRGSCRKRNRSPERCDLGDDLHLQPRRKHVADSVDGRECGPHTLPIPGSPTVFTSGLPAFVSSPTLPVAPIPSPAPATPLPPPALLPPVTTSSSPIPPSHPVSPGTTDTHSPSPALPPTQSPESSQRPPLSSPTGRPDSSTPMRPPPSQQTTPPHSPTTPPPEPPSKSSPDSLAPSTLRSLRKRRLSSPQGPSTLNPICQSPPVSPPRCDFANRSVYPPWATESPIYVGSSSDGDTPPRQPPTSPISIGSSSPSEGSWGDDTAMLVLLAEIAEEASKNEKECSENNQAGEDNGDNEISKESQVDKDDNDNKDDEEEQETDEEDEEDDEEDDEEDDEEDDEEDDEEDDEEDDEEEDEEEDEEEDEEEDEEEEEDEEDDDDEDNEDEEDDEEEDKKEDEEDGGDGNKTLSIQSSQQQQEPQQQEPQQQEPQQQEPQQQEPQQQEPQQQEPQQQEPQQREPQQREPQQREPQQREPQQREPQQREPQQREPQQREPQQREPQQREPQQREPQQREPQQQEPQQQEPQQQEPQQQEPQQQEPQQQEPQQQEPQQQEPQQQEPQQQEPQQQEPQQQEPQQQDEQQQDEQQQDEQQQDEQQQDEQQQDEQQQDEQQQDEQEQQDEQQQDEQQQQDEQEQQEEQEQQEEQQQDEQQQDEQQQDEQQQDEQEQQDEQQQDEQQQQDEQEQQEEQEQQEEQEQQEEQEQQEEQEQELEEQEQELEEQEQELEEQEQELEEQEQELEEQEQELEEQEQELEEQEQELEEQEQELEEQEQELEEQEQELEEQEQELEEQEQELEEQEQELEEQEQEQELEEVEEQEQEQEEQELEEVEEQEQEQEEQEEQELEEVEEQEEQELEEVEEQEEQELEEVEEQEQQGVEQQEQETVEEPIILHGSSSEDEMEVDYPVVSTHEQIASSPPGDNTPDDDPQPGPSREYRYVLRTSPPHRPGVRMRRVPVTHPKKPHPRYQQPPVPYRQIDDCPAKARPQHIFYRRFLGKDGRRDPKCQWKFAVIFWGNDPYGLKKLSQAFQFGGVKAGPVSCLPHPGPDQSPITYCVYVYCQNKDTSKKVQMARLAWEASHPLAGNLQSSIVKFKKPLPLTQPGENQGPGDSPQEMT
m5-HT2A agonist: activates the mouse 5-HT2A serotonin receptor | P35363 | CHO-K1 mHTR2A beta-arrestin complementation, luminescence; percent of 30 µM serotonin response | activation, % at 7.6 µM | hit rate 0.66% among 360,000 | AID 624169;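 active = activation above a run cutoff, the mean activation of all tested compounds plus 3 SD, cut at about 14% in these data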;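 note: 0% = plate median of compound wells and 100% = 30 µM serotonin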
Fh CTSL1 inh: blocks F. hepatica cathepsin L1 in PFM18AAP counter-screen | recombinant F. hepatica cathepsin L1, Z-Leu-Arg-MCA fluorescence | inhibition, % at 5.96 µM | hit rate 0.49% among 300,000 | AID 1906;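 active = inhibition above the mean of all tested compounds plus 3 SD, set per screening campaign, cut at about 17% in these data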;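 note: 0% = plate median of test compound wells and 100% = 1 µM Z-Phe-Ala-diazomethylketone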
The depositor's hits bear a star.

Results for CC(C)c1ccc(N(CC(=O)NC2CCCCC2)C(=O)CNC(=O)c2ccco2)cc1 ?
HDAC3 inh: -5.4; LANA-H2A inh: 39.0*; m5-HT2A agonist: 5.7; Fh CTSL1 inh: -0.7

What do the screens show for `Cc1nn(-c2ccccc2)c2c1C(c1ccc(O)c(O)c1)N1C(=N2)C(Nc2ccccc2)=Nc2ccccc21` (configuration not stated)?
HDAC3 inh: 3.8; LANA-H2A inh: 3.4; m5-HT2A agonist: -1.9; Fh CTSL1 inh: 38.3*

How did CC(=O)c1cccc(-c2ccc3c(=O)[nH]c(Nc4ccccc4)cc3c2)c1 do in these assays?
HDAC3 inh: -4.1; LANA-H2A inh: 0.1; m5-HT2A agonist: -0.5; Fh CTSL1 inh: 85.3*

What do the screens show for `CCN(CC)S(=O)(=O)c1ccc2oc(SCC(=O)Nc3cc(C)on3)nc2c1`?
HDAC3 inh: 1.6; LANA-H2A inh: 98.9*; m5-HT2A agonist: -15.0; Fh CTSL1 inh: 0.6

What do the screens show for `COc1cccc(NC(=O)C2(C)CCN2Cc2ccccc2OC(F)F)c1` (configuration not stated)?
m5-HT2A agonist: 0.8

What do the screens show for `CCC(C(=O)OCC(=O)N1CCN(S(=O)(=O)c2ccc(C)cc2C)CC1)c1ccccc1` (configuration not stated)?
HDAC3 inh: 4.2; LANA-H2A inh: 1.8; m5-HT2A agonist: -6.6

Results for C[C@]12c3[nH]c4ccccc4c3CCN1C(=O)C(CC(=O)NCc1ccco1)C[C@@H]2C(=O)N1CCOCC1 (some centres not stated) ?
HDAC3 inh: -0.7; LANA-H2A inh: 94.0*; m5-HT2A agonist: 7.3

Results for Cc1csc(CN(C)C(=O)C2CCC(=O)N(Cc3ccc(Cl)cc3)C2)n1 (configuration not stated) ?
HDAC3 inh: 3.6; LANA-H2A inh: -0.9; m5-HT2A agonist: -1.7; Fh CTSL1 inh: -2.5

Results for C[C@@H]1CC[C@]2(C(=O)O[C@@H]3O[C@H](CO)[C@@H](O)[C@H](O)[C@H]3O)CC[C@]3(C)C(=CCC4[C@@]5(C)CC[C@H](O[C@@H]6OC[C@H](O)[C@H](O[C@@H]7O[C@H](CO)[C@@H](O)[C@H](O)[C@H]7O)[C@H]6O)C(C)(C)C5CC[C@]43C)C2[C@]1(C)O (some centres not stated) ?
HDAC3 inh: 1.6; LANA-H2A inh: 0.0; m5-HT2A agonist: 9.4

How did O=C1c2ccccc2C(=O)C12OC2c1ccc(Cl)cc1 (configuration not stated) do in these assays?
HDAC3 inh: 1.7; LANA-H2A inh: -3.1; Fh CTSL1 inh: 17.1*

What do the screens show for `CCOc1cc(/C=C/C(=O)NCCc2ccc(S(N)(=O)=O)cc2)ccc1OCC(C)C`?
LANA-H2A inh: -3.0; m5-HT2A agonist: -5.4; Fh CTSL1 inh: 19.0*

What do the screens show for `C#CCOCCOCCOCCNc1nc(N2CCN(C(=O)CCCCCCCCCCNC(=O)[C@@H](CCSC)n3cc(CCO)nn3)CC2)nc(N2CCN(C(=O)CCCCCCCCCCNC(=O)[C@H](CCCN=C(N)N)n3cc(C[C@@H](C)CC)nn3)CC2)n1`?
HDAC3 inh: 69.2*; LANA-H2A inh: 1.9; m5-HT2A agonist: -0.5; Fh CTSL1 inh: 4.3

Results for CCN(C[C@H]1N[C@@](Cc2ccccc2)(C(=O)OC)[C@H]2C(=O)N(Cc3ccccc3)C(=O)[C@@H]12)S(=O)(=O)c1ccc(OC(F)(F)F)cc1 ?
HDAC3 inh: 3.9; LANA-H2A inh: active; m5-HT2A agonist: 0.6

Results for COc1ccc(NC(=O)CN(C)C(=O)c2ccccc2SCC(=O)N2CCCC2)cc1 ?
HDAC3 inh: 3.5; LANA-H2A inh: 18.6*; m5-HT2A agonist: -0.3; Fh CTSL1 inh: 2.2

How did COc1ccc(NC(=O)CN(C)C(=O)/C=C/c2cn(-c3ccccc3)nc2-c2ccc(C)cc2)cc1 do in these assays?
HDAC3 inh: -4.9; LANA-H2A inh: -8.6; m5-HT2A agonist: -0.9; Fh CTSL1 inh: 20.0*

Results for COc1ccc(OCC(=O)Nc2ccccc2C(=O)N2CCOCC2)cc1 ?
HDAC3 inh: 1.2; LANA-H2A inh: 0.5; m5-HT2A agonist: 0.9; Fh CTSL1 inh: 2.1

Results for COc1ccc(-c2cc(C(=O)Nc3ccc(S(N)(=O)=O)cc3)c3ccccc3n2)cc1OC ?
HDAC3 inh: 9.7; LANA-H2A inh: -4.1; m5-HT2A agonist: -1.1; Fh CTSL1 inh: 0.5

How did CC(=O)Nc1ccc(Nc2c3c4c(cccc4n(C)c2=O)C(=O)c2ccccc2-3)cc1 do in these assays?
HDAC3 inh: 11.1; LANA-H2A inh: 21.7; m5-HT2A agonist: 2.2; Fh CTSL1 inh: 5.0

How did N#CC(C#N)=C1CCCc2sccc21 do in these assays?
m5-HT2A agonist: 0.9

How did O=C(CNC(=O)OCc1ccccc1)Oc1ccc2ccc(=O)oc2c1 do in these assays?
HDAC3 inh: -223.7; LANA-H2A inh: -4.7; m5-HT2A agonist: -4.8; Fh CTSL1 inh: -0.4

What do the screens show for `CCCCNc1c2c3c(cccc3n(C)c1=O)C(=O)c1ccccc1-2`?
HDAC3 inh: 15.1; LANA-H2A inh: 22.8*; m5-HT2A agonist: -3.1; Fh CTSL1 inh: 2.5

Results for Cc1onc(-c2ccccc2)c1C(=O)Nc1nnc(C(C)(C)C)s1 ?
HDAC3 inh: 6.9; LANA-H2A inh: 10.4*; m5-HT2A agonist: -0.1; Fh CTSL1 inh: -0.6

Results for O=C1Nc2ccccc2-n2nnnc2C1N1CCN(c2ccccn2)CC1 (configuration not stated) ?
m5-HT2A agonist: -5.0

What do the screens show for `C=CCOc1ccc(/C(O)=C2/C(=O)C(=O)N(CCCN3CCOCC3)C2c2ccc(OC)cc2)cc1` (configuration not stated)?
HDAC3 inh: 0.3; LANA-H2A inh: 15.5*; m5-HT2A agonist: -2.6; Fh CTSL1 inh: -3.7

Results for CCOCCCn1c(=NC(=O)c2cccs2)c(C#N)cc2c(=O)n3ccccc3nc21 ?
HDAC3 inh: -323.5; LANA-H2A inh: 35.0*; m5-HT2A agonist: 0.4; Fh CTSL1 inh: 0.4

What do the screens show for `O=C(Nc1c(-c2ccc3c(c2)OCO3)[nH][nH]c1=O)c1ccc2c(c1)OCO2`?
m5-HT2A agonist: 0.2

What do the screens show for `CN1CCN(CCCNC(=O)C2CC(=O)N(C3CCCCC3)C2)CC1` (configuration not stated)?
HDAC3 inh: -2.2; LANA-H2A inh: -4.0; m5-HT2A agonist: -1.6; Fh CTSL1 inh: -1.2

How did C#CCN(C(=O)Nc1ccccc1)c1ccccc1 do in these assays?
HDAC3 inh: -2.6; LANA-H2A inh: 3.9; m5-HT2A agonist: 1.0; Fh CTSL1 inh: 0.1

What do the screens show for `NC(=S)N/N=C/c1cn(-c2ccccc2)nc1-c1cccnc1`?
HDAC3 inh: 9.0; LANA-H2A inh: -4.7; m5-HT2A agonist: 0.8; Fh CTSL1 inh: 25.4*

What do the screens show for `C[C@@H]1O[C@H](C2CC2)Cc2[nH]c(=S)[nH]c(=O)c21`?
m5-HT2A agonist: 3.3

How did Cn1c(=O)c(NCCO)c2c3c(cccc31)C(=O)c1ccccc1-2 do in these assays?
HDAC3 inh: 6.4; LANA-H2A inh: 184.9*; m5-HT2A agonist: 2.7; Fh CTSL1 inh: 4.6
